# Measurements taken from the supplement of paper PMC4022240.
# ± gives the standard deviation.
# T1: HaloTag-ATRX ADD domain (163-292)
# T1 chain: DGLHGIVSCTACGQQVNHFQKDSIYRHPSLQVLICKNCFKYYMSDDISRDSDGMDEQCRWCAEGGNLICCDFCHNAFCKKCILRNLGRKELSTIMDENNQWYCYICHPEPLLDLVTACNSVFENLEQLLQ
# Assays:
# Assay in all cases: peptide microarray binding signal (635 nm), min-max normalized on array (fraction of array maximum); higher = stronger binding
# [1] = target: T1, HaloTag-ATRX ADD domain (163-292)
# Method in brief: (§1)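 For each library, binding signal was taken as the triplicate-spot mean intensity and then min-max scaled. Spots of histone 13-mer peptide–cellulose conjugates on nitrocellulose, printed in triplicate with a Cy3 tracer, were probed for 1 h at 4°C with either biotin-labelled HaloTag reader fusions (10 nM to 1 μM) and streptavidin-Alexa Fluor 647 or rabbit histone antibodies (1:10,000 to 1:2,000) and anti-rabbit Alexa 647. Readout at 635 nm came from an Axon GenePix 4000B.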
# [2] = target: HaloTag-ING2 PHD (mouse Ing2 200-280)
# Method in brief: as §1
# [3] = target: anti-H3K4me3 antibody ab8580
# Method in brief: as §1
# [4] = target: anti-H3K9me3 antibody ab8898
# Method in brief: as §1
# [5] = peptide region: H3 20-32, peptide modifications: H3T22ph H3K23me1, binder concentration: 1:2,000 dilution
# [6] = peptide region: H3 20-32, peptide modifications: H3T22ph H3K23me1, binder concentration: 1:10,000 dilution
# [7] = peptide region: H3 30-42, peptide modifications: H3K36me1, binder concentration: 1:2,000 dilution
# [8] = peptide region: H3 30-42, peptide modifications: H3K36me1, binder concentration: 1:10,000 dilution
# [9] = peptide region: H3 20-32, peptide modifications: H3T22ph, binder concentration: 1:2,000 dilution
# [10] = peptide region: H3 20-32, peptide modifications: H3T22ph, binder concentration: 1:10,000 dilution
# [11] = peptide region: H3 20-32, peptide modifications: H3S28ph, binder concentration: 1:2,000 dilution
# [12] = peptide region: H3 20-32, peptide modifications: H3S28ph, binder concentration: 1:10,000 dilution
# [13] = peptide region: H3 20-32, peptide modifications: H3T22ph H3K23me3, binder concentration: 1:2,000 dilution
# [14] = peptide region: H3 20-32, peptide modifications: H3T22ph H3K23me3, binder concentration: 1:10,000 dilution
binder,measurement,setting,value
LATKAARKSAPAT [H3 20-32 L A Tph Kme A A R K S A P A T],peptide microarray binding signal,"[1]; peptide region: H3 20-32, peptide modifications: H3T22ph H3K23me1, binder concentration: 50 nM",0.012 ± 0.0014
same,peptide microarray binding signal,"[1]; peptide region: H3 20-32, peptide modifications: H3T22ph H3K23me1, binder concentration: 500 nM",0.0173 ± 0.0019
same,peptide microarray binding signal,"[2]; peptide region: H3 20-32, peptide modifications: H3T22ph H3K23me1, binder concentration: 10 nM",0.0223 ± 0.0014
same,peptide microarray binding signal,"[2]; peptide region: H3 20-32, peptide modifications: H3T22ph H3K23me1, binder concentration: 100 nM",0.0368 ± 0.0079
same,peptide microarray binding signal,[3]; [5],0.00793 ± 0.0012
same,peptide microarray binding signal,[3]; [6],0.0102 ± 0.0018
same,peptide microarray binding signal,[4]; [5],0.00538 ± 0.00068
same,peptide microarray binding signal,[4]; [6],0.003 ± 9.2e-05
PATGGVKKPHRYR [H3 30-42 P A T G G V Kme K P H R Y R],peptide microarray binding signal,"[1]; peptide region: H3 30-42, peptide modifications: H3K36me1, binder concentration: 50 nM",0.0102 ± 0.00043
same,peptide microarray binding signal,"[1]; peptide region: H3 30-42, peptide modifications: H3K36me1, binder concentration: 500 nM",0.015 ± 0.0004
same,peptide microarray binding signal,"[2]; peptide region: H3 30-42, peptide modifications: H3K36me1, binder concentration: 10 nM",0.0184 ± 0.00087
same,peptide microarray binding signal,"[2]; peptide region: H3 30-42, peptide modifications: H3K36me1, binder concentration: 100 nM",0.0275 ± 0.0015
same,peptide microarray binding signal,[3]; [7],0.00478 ± 0.00043
same,peptide microarray binding signal,[3]; [8],0.00474 ± 0.00045
same,peptide microarray binding signal,[4]; [7],0.00237 ± 7.4e-05
same,peptide microarray binding signal,[4]; [8],0.00277 ± 4.8e-05
LATKAARKSAPAT [H3 20-32 L A Tph K A A R K S A P A T],peptide microarray binding signal,"[1]; peptide region: H3 20-32, peptide modifications: H3T22ph, binder concentration: 50 nM",0.00339 ± 3.7e-05
same,peptide microarray binding signal,"[1]; peptide region: H3 20-32, peptide modifications: H3T22ph, binder concentration: 500 nM",0.00638 ± 0.00025
same,peptide microarray binding signal,"[2]; peptide region: H3 20-32, peptide modifications: H3T22ph, binder concentration: 10 nM",0.0046 ± 6.2e-05
same,peptide microarray binding signal,"[2]; peptide region: H3 20-32, peptide modifications: H3T22ph, binder concentration: 100 nM",0.00772 ± 0.00064
same,peptide microarray binding signal,[3]; [9],0.001548 ± 1.2e-05
same,peptide microarray binding signal,[3]; [10],0.00194 ± 3.1e-05
same,peptide microarray binding signal,[4]; [9],0.00068 ± 2.1e-05
same,peptide microarray binding signal,[4]; [10],0.00115 ± 2e-05
LATKAARKSAPAT [H3 20-32 L A T K A A R K Sph A P A T],peptide microarray binding signal,"[1]; peptide region: H3 20-32, peptide modifications: H3S28ph, binder concentration: 50 nM",0.013 ± 0.00031
same,peptide microarray binding signal,"[1]; peptide region: H3 20-32, peptide modifications: H3S28ph, binder concentration: 500 nM",0.00843 ± 0.0004
same,peptide microarray binding signal,"[2]; peptide region: H3 20-32, peptide modifications: H3S28ph, binder concentration: 10 nM",0.01074 ± 4.2e-05
same,peptide microarray binding signal,"[2]; peptide region: H3 20-32, peptide modifications: H3S28ph, binder concentration: 100 nM",0.0104 ± 0.00034
same,peptide microarray binding signal,[3]; [11],0.001057 ± 8.9e-06
same,peptide microarray binding signal,[3]; [12],0.00126
same,peptide microarray binding signal,[4]; [11],0.00116 ± 2.3e-05
same,peptide microarray binding signal,[4]; [12],0.00144 ± 2.8e-05
LATKAARKSAPAT [H3 20-32 L A Tph Kme3 A A R K S A P A T],peptide microarray binding signal,"[1]; peptide region: H3 20-32, peptide modifications: H3T22ph H3K23me3, binder concentration: 50 nM",0.00577 ± 0.00039
same,peptide microarray binding signal,"[1]; peptide region: H3 20-32, peptide modifications: H3T22ph H3K23me3, binder concentration: 500 nM",0.0105 ± 0.00049
same,peptide microarray binding signal,"[2]; peptide region: H3 20-32, peptide modifications: H3T22ph H3K23me3, binder concentration: 10 nM",0.0219 ± 0.0024
same,peptide microarray binding signal,"[2]; peptide region: H3 20-32, peptide modifications: H3T22ph H3K23me3, binder concentration: 100 nM",0.026 ± 0.0027
same,peptide microarray binding signal,[3]; [13],0.0775 ± 0.0084
same,peptide microarray binding signal,[3]; [14],0.0633 ± 0.0092
same,peptide microarray binding signal,[4]; [13],0.0523 ± 0.0034
same,peptide microarray binding signal,[4]; [14],0.0244 ± 0.0027
